Source: PubChem (several laboratories)
A3A deaminase: inhibitors of human APOBEC3A DNA deaminase | P31941 | recombinant A3A, FAM/TAMRA ssDNA deamination fluorescence | inhibition, % at 20 µM | 330,000 compounds, 0.41% hits | AID 493011;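 active means at least 40% inhibition at 20 µM here, with at most 30% in a related deaminase screen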
ADAM10 inh: inhibits human ADAM10; AID 720582; recombinant ADAM10, EDANS/DABCYL FRET peptide cleavage, 3 h; inhibition, % at 7 µM; 370,000 compounds, 0.62% hits;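 active means inhibition above a per-campaign cutoff equal to the mean of compounds falling between control-based bounds plus 3 SD, cut at about 20% in these data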
ADAM17 inh: inhibitors of human ADAM17; 370,000 compounds, 0.83% hits; AID 720648; recombinant ADAM17, EDANS/DABCYL FRET peptide cleavage; inhibition, % at 6.95 µM; P78536;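 active means inhibition above the mean of compounds lying between control limits plus 3 SD, set per campaign, cut at about 8.5% in these data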
APOBEC3G inh: inhibitors of human APOBEC3G DNA deaminase; 330,000 compounds, 0.28% hits; inhibition, % at 20 µM; Q9HC16; recombinant A3G, ssDNA deamination FAM/TAMRA fluorescence;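 active means inhibition of at least 40% at 20 µM, with no more than 30% in the related APOBEC3A deaminase screen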
CendR NRP1 mod: NRP-1/CendR interaction modulation. AID 602438. inhibition, % at 25 µM. FAM-RPARPAR peptide binding to NRP-1, fluorescence polarization. 360,000 compounds, 0.85% hits. O14786;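 active means inhibition or corrected inhibition above about 18%, plus a signal ratio from 0.5 to 1.5, limit read from the data, passing the limit was not always enough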
Target sequence (O14786 whole entry, looked up): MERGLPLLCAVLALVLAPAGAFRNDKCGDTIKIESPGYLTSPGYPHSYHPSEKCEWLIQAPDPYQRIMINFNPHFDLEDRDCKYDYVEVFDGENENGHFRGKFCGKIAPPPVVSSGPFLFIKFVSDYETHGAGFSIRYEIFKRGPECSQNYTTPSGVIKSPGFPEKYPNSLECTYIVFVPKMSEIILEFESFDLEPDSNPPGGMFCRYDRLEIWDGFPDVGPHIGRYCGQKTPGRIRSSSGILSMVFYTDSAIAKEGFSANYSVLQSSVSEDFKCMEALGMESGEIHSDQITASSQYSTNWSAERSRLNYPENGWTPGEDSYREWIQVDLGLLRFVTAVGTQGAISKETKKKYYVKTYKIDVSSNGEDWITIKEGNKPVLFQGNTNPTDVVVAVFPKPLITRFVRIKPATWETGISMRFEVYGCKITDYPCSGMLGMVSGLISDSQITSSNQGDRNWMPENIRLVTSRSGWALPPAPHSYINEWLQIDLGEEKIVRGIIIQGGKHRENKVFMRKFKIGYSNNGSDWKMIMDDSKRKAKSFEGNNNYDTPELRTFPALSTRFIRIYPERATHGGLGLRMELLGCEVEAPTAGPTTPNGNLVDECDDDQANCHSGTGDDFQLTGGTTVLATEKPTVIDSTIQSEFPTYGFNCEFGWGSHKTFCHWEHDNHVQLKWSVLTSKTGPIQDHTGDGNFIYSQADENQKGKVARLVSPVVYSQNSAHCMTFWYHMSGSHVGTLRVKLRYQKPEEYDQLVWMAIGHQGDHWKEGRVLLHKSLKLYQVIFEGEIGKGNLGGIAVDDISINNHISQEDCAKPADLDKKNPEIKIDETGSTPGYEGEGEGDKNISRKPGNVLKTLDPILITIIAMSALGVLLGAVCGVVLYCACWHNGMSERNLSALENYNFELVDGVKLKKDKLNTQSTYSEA
Hits are given with their value; n = inactive; x = not tested or not shown. A selection: hits, their analogues and other compounds. The true share with any hit is near 2.4%.

SMILES | A3A deaminase | ADAM10 inh | ADAM17 inh | APOBEC3G inh | CendR NRP1 mod
CC(c1ccncc1)C(C)c1ccncc1 (stereo not given) | n | n | n | n | 23
NC(=O)N1c2ccccc2C=Cc2ccccc21 | n | n | n | n | n
CCCCCCCSc1ncnc2[nH]ncc12 | x | n | 12 | x | n
CC(=Nc1ccc(Cl)cc1N)c1c(O)cc(C)oc1=O | x | n | n | x | x
C/C(=N\NC(=O)c1cc(-c2cccs2)nc2ccccc12)c1ccccn1 | n | n | n | n | 30
C=CCc1cccc(CNc2cnc3ccccc3c2)c1O | n | n | n | n | n
Cc1ccc(C(=O)O)cc1NC(=O)Nc1cccc2ccccc12 | n | n | n | n | 22
CC1(C)CCC/C(=C\c2ccccc2)C1=O | n | n | n | n | 20
CC(=O)Nc1ccc(SC[C@H](Cc2ccccc2)N2CCN(CCc3ccccc3)CCC2=O)cc1 | n | n | n | n | 25
O=C(NCc1ccco1)C1CC(c2ccc(C(F)(F)F)cc2)=NO1 (stereo not given) | n | n | n | n | 31
CC1CN(c2nc3c(c(=O)[nH]c(=O)n3C)n2Cc2ccccc2F)CC(C)O1 (stereo not given) | n | n | n | n | n
COc1ccc(C)cc1N(CC(=O)N1CCc2ccccc2C1)S(C)(=O)=O | n | n | n | n | 26
CCOC(=O)c1c(NC(=O)COC(=O)Cn2cnc3ccccc32)sc2c1CCC(C)C2 (stereo not given) | x | n | n | x | 33
CC(=O)Nc1cccc(NC(=S)Nc2cccc3ccccc23)c1 | n | n | n | n | 30
COc1ccc(-c2noc(C(=O)NCc3ccc(F)cc3)n2)cc1OC | n | n | n | n | 36.7
O=C(CSc1cccc2cccnc12)N/N=C/c1ccc(F)cc1 | n | n | n | n | 36.5
COc1cccc(C2c3[nH]c4ccccc4c3CCN2C(=O)c2ccccc2F)c1OC (stereo not given) | n | n | n | n | n
CCOC(=O)c1c(NC(=O)c2ccccc2C(=O)O)sc2c1CCCC2 | n | n | n | n | n
O=C(CSc1nnc(-c2ccc(Cl)cc2)n1-c1ccccc1)Nc1ccc2c(c1)OCCO2 | x | n | n | x | x
CCCOc1ccc(N2C(=O)CC(N3CCN(CCN=CC4C(=O)CC(C)(C)CC4=O)CC3)C2=O)cc1 (stereo not given) | n | n | n | n | 25
CC(=O)Nc1ccc(SCC(=O)c2cc(C)n(-c3ccccc3)c2C)cc1 | n | n | n | n | n
NC(=O)[C@H]1CC2(CC(c3cccc(NC(=O)CC(c4ccccc4)c4ccccc4)c3)=NO2)CN1C(=O)C(c1ccccc1)c1ccccc1 (stereo not given in full) | n | n | 13 | n | 30
CCN(c1cccc(C)c1)S(=O)(=O)c1ccc(-n2cccn2)cc1 | n | n | n | n | 22
COCCNC(=O)C1CC(=O)N(c2ccc(F)c(Cl)c2)C1 (stereo not given) | n | n | n | n | n
S=C(Nc1ccc(Br)cc1)OCCN1CCCC12CCC(c1ccccc1)CC2 (stereo not given) | x | n | n | x | x
SMILES | A3A deaminase | ADAM10 inh | ADAM17 inh | APOBEC3G inh | CendR NRP1 mod
CN(C)c1ccc(N2[C@@H](CC(=O)O)c3cc(C(F)(F)F)ccc3S2(=O)=O)cc1 | n | n | n | n | 25
Cc1nc(C/C(=N\Nc2ccccc2)c2ccc(O)cc2O)cs1 | n | n | n | n | n
Cn1cnc(C(=O)NCc2ccc(CNC(=O)OC(C)(C)C)cc2)c1C(=O)NCc1ccc(CNC(=O)OC(C)(C)C)cc1 | n | 21 | 11 | n | n
C=CC[C@@H](Cc1ccc(F)cc1)C(=O)OC[C@@H]1CCCN1C(=O)[C@H](CC=C)CC(=O)N[C@H](CO)Cc1ccccc1 | n | n | 15 | n | n
CC(C)(C)OC(=O)NCCc1ccccc1/C=C/S(=O)(=O)NCc1ccccc1 | x | n | n | x | x
CC1(C)CC(=O)c2sc(NS(=O)(=O)c3ccccc3)nc2C1 | n | n | n | n | n
Nc1nc2c(ncn2[C@@H]2O[C@H](C(=O)NCC3CCCCC3)[C@@H](O)[C@H]2O)c(=O)[nH]1 | x | n | n | x | x
Clc1ccc2nc(CSc3nnc(-c4c[nH]c5ccccc45)o3)cn2c1 | x | n | n | x | n
CC(C)(C)N(Cc1cn(Cc2ccccc2)nn1)S(=O)(=O)c1ccc(F)cc1Br | x | n | n | x | x
Cc1nnc(NC(=O)c2cc(S(=O)(=O)N(C)C)ccc2N2CCCC2)s1 | n | n | n | n | 23
O=C(NCCO)c1ccc2c(c1)S(=O)(=O)c1ccccc1C2=O | n | n | n | n | 22.5
CN(Cc1ccco1)C(=O)c1cccc2c1C(=O)N(Cc1cccnc1)C2 | x | n | n | x | x
O=C(Cc1ccc(F)cc1)N1CCN=C1SCc1ccc([N+](=O)[O-])cc1 | n | n | n | n | 22
Nc1cc(S(=O)(=O)Nc2ccccc2Cl)ccc1N1CCCC1 | n | n | n | n | n
O=S1(=O)CCOC[C@H](Cc2ccccc2)N1Cc1ccccc1F | n | n | n | n | 28
COc1cc(NC(=O)C2CCCN(S(=O)(=O)c3ccc(C)c(C)c3)C2)cc(OC)c1 (stereo not given) | x | n | n | x | x
COc1ccc(-c2cc(C(=O)NN=Cc3ccccc3[N+](=O)[O-])[nH]n2)cc1 | x | n | n | x | x
Cc1nn(-c2ccccc2)c2sc(C(=O)NCC3CCCO3)cc12 (stereo not given) | x | n | n | x | x
CC(C)N(C(C)C)S(=O)(=O)c1ccc(N2CCc3ccccc3C2)nc1 | n | n | n | n | 30
COc1ccc2nc3c(cc2c1)c(NC(=O)c1cccs1)nn3CC(C)C | n | n | n | n | 45
CCC[C@H](/C=C/C(=O)OC(C)(C)C)Sc1ccc(N)cc1 | x | n | n | x | x
COc1ccc(C(O)c2nc(-c3cccc(O)c3)cs2)cc1 (stereo not given) | x | n | n | x | n
O=C(c1ccc(Cl)c(S(=O)(=O)N2CCCC2)c1)N1CCN(c2ccccc2)CC1 | n | n | n | n | 37
COc1cc(C)c(C(=O)Oc2cc(C)c(C(=O)O)c(O)c2)c(O)c1 | n | n | n | n | n
CCN(CCn1cccn1)C(=O)CCc1nnc(Cc2c[nH]c3ccccc23)o1 | n | n | n | n | 21.1
SMILES | A3A deaminase | ADAM10 inh | ADAM17 inh | APOBEC3G inh | CendR NRP1 mod
CC(C)[C@H]1COCCS(=O)(=O)N1Cc1cccc(Cl)c1 | n | n | n | n | 27
Cc1ccnc(N2CCC(C(=O)Nc3ccc4c(c3)OCCO4)CC2)n1 | n | n | n | n | 25
Cc1ccc(-c2nc(C3CCCN(S(=O)(=O)c4ccccc4)C3)no2)cc1 (stereo not given) | x | n | n | x | x
C=CC(=O)NC1CCCCN(C)C1=O (stereo not given) | x | n | n | x | x
COC(=O)CC(=O)CC(NS(=O)(=O)c1ccc(C)cc1)c1ccccc1 (stereo not given) | x | n | n | x | x
O=C1CCCN1c1ccc(S(=O)(=O)NCCOc2ccccc2)cc1 | n | n | n | n | n
COCc1cc(N2CCNC[C@H]2C)ccc1N1C[C@@H](C)O[C@@H](C)C1 | x | n | n | x | x
